The list is not random: actives were taken first. Their share in the collection is about 0.83%.
OTUD3 inh = human OTUD3 deubiquitinase inhibition | purified OTUD3, Ub-rhodamine fluorescence, 2 h | Q5T2D3 | AID 1645858 | 47,000 tested, 0.7% active | inhibition, % at 25 µM
USP7 inh = human USP7 deubiquitinase inhibition; purified USP7, Ub-rhodamine cleavage fluorescence; inhibition, % at 20 µM; 47,000 tested, 0.3% active
UCHL1 block = blocks human UCHL1 ubiquitin-rhodamine cleavage; P09936; purified UCHL1, Ub-rhodamine cleavage fluorescence; inhibition, % at 20 µM; 47,000 tested, 0.2% active; AID 1645859
Target sequence (P09936 whole entry, looked up): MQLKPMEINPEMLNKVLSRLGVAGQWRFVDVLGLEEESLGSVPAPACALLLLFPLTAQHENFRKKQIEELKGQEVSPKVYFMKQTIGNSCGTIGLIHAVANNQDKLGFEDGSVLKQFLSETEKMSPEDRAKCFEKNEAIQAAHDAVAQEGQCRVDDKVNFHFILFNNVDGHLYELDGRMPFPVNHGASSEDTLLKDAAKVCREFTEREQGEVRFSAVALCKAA
Starred values were filed as active, the others as inactive. Cut-off read from the data, not from the text of the source: active = inhibition above about 30%; inactive = the rest.

SMILES	OTUD3 inh	USP7 inh	UCHL1 block
N#Cc1c(-c2ccc3c(c2)OCO3)ccn2nc(-c3ccco3)nc12	-10	-23	-8
COc1cc(C(=O)Nc2ccc3c(c2)OCCO3)ccc1OCC(=O)Nc1ccc(F)cc1	-2	4	3
CC(C)N(Cc1cc(=O)[nH]c2ccccc12)C(=O)c1ccc(C(C)(C)C)cc1	-3	-9	0
CC(C)CCN1C(=O)C2C(C(=O)Nc3ccc(Oc4ccccc4)cc3)C3C=CC2(O3)C1C(=O)NC1CCCCC1 (configuration not stated)	30*	-97	4
Cn1c2ccccc2c(=O)c2c(=O)n(-c3cccc(Cl)c3)c(-c3cccs3)nc21	-7	66*	29
COc1ccccc1CNC(=O)c1ccccc1-c1ccccc1	0	-32	0
Cc1noc(C)c1CN1CC[C@H]2O[C@H](C(=O)NCc3ccco3)CC[C@H]21	33*	-1	-5
CC(OC(=O)c1c2c(nc3ccccc13)CCCC2)C(=O)Nc1ccc(N(C)C)cc1 (configuration not stated)	-18	0	-1
Cc1nn(-c2ccccc2)c2c1C1(C(=O)Nc3ccccc31)N1C(=N2)Sc2ccccc21 (configuration not stated)	10	83*	10
COc1ccc(C(=O)Nc2cc(F)c3nc(N4CCOCC4)ccc3c2)c(OC)c1	-13	-16	6
Cc1ccc(C2C3=C(CC(c4ccc(Cl)cc4)CC3=O)Nc3ccccc3N2C(=O)c2ccccc2)cc1 (configuration not stated)	5	-5	3
COc1ccc(C(=O)N(c2ccc(F)cc2)c2nc3ccccc3s2)cc1OC	14	0	4
CCn1c(=O)c(-c2ccc(C(=O)NCc3ccc(OC)cc3OC)cc2)nc2cccnc21	3	7	6
COc1ccccc1CNC(=O)c1ccccc1OCc1ccccc1Cl	30*	-13	6
COc1cc(C)ccc1NC(=O)COc1cccc2c1OC(C)(C)C2	22	5	6
CC1CC(C)CN(C(=O)CCc2nnc3ccc(N4CCCC4)nn23)C1 (configuration not stated)	9	5	3
O=C(Nc1ccccn1)c1noc2c1CCc1sccc1-2	-9	-3	-1
O=C(COC(=O)C1CCCN1C(=O)C12CC3CC(CC(C3)C1)C2)c1ccc(Cl)cc1 (configuration not stated)	14	6	2
O=C(NCc1cccc(Br)c1)c1cc2ccccn2n1	14	6	2
COc1cc(NC(=O)Cc2ccc3c(c2)OCCO3)c(OC)cc1Cl	8	15	4
COCCN1C(=O)c2ccccc2C(C(=O)Nc2ccccn2)C12CCCCC2 (configuration not stated)	-8	1	-1
COc1ccccc1-c1nn(-c2ccccc2)cc1C(=O)N1CCCc2ccccc21	0	-53	1
CC(C)NC(=O)Cn1ccn2nc(-c3ccc(Cl)cc3)cc2c1=O	-1	20	3
CC(=O)N1CCc2cc(S(=O)(=O)NC(Cc3ccccc3)C(=O)NCc3ccc4c(c3)OCO4)ccc21 (configuration not stated)	17	3	6
N#Cc1ccccc1Cn1c(=O)n(CCCCC(=O)NCCc2ccccc2)c(=O)c2ccccc21	36*	5	1
SMILES	OTUD3 inh	USP7 inh	UCHL1 block
O=C(Cn1c(=O)n(Cc2ccc3c(c2)OCO3)c(=O)c2ncccc21)NCc1ccccc1	44*	1	7
COc1ccc(N(CC(=O)NC2CCCCC2)C(=O)c2ccc(-c3ccccc3)[nH]2)cc1OC	0	4	1
CCC(C(=O)NCc1ccncc1)N(c1cccc(Cl)c1)S(C)(=O)=O (configuration not stated)	32*	-13	3
COc1ccc(S(=O)(=O)N2CCC3(CC2)CC3c2nc(-c3cccnc3)no2)c(C)c1 (configuration not stated)	10	8	5
CCc1nc2c(c(=O)c3ccccc3n2C)c(=O)n1-c1ccc(C)cc1	1	-5	33*
N#C/C(=C\c1ccc(OCc2cccc(C(=O)O)c2)cc1)c1ccc(F)cc1	8	31*	5
CN1C(=O)COc2ccccc2CCCC[C@@H]2[C@H]1CCCN2C(=O)c1n[nH]c2c1CCC2	6	0	3
O=C(Nc1ccc2n[nH]nc2c1)c1ccc(Cl)c(Cl)c1	40*	2	0
COc1c(O)cc2cc(C)oc(=O)c2c1O	19	2	0
Cc1ccc(Nc2nc(NCc3ccco3)c3ccccc3n2)cc1	35*	12	10
COc1cccc(NC(=O)Cn2cc(C(=O)c3ccc(C)cc3)c(=O)c3cc(Cl)ccc32)c1	0	35*	13
COc1cc(OC)c2c(=O)cc(-c3ccccc3)oc2c1OC	10	3	7
COc1ccc(NC(=O)Nc2ccc3nc4n(c(=O)c3c2)CCCC4)cc1OC	6	6	5
COc1cccc(C(CC(=O)Nc2ccc3c(c2)OCCO3)n2cccc2)c1 (configuration not stated)	-2	-3	32*
CCCCCCCC1OC(=O)Cc2cc(O)c(O)c(O)c21 (configuration not stated)	92*	75*	63*
CC(C)CCCCCCCCCCCC(=O)O	6	-18	4
COc1ccccc1Nc1cc(C(=O)NCCCN2CCN(c3cccc(Cl)c3)CC2)c2ccccc2n1	-1	8	7
CC(=O)Nc1ccc(C(=O)OCc2cc(=O)n3c4c(sc3n2)CCCC4)cc1	-11	0	2
CCOc1ccccc1NC(=O)Cn1c(=O)n(CCCC(=O)NCc2ccc(C)cc2)c(=O)c2sccc21	13	36*	6
O=C(CCSc1nnnn1-c1ccccc1)Nc1cc(C(F)(F)F)ccc1Cl	-7	35*	11
Cc1ccc(NC(=O)Cc2nnc3c(-c4nc(C5CC5)no4)cccn23)c(C)c1	-13	7	9
CCOc1ccc2c(c1)c(=O)c(C(=O)c1ccc(C)cc1)cn2CC(=O)Nc1ccc(C)cc1	7	60*	24
N#C/C(=C/c1ccc(OCc2cccc(C(=O)O)c2)cc1)c1ccccc1	5	1	-2
Cc1ccc(Cn2nnc(C(=O)NCc3ccco3)c2-n2cccc2)cc1	11	-5	5
COc1cc(C2=NO[C@]3(C(=O)Nc4ccccc43)[C@H]2C(=O)c2ccc(C)cc2)ccc1OCC#N	9	3	11
C[C@H](NC(=O)Cc1ccccc1F)c1nc2cc(-c3ccc(F)cc3)ncn2n1	15	13	5
CC(C)c1cc(C(=O)N2CCOC(CCc3cc(=O)[nH]cn3)C2)on1 (configuration not stated)	7	4	2
COc1c(O)c(O)c2c(=O)cc(-c3ccc(O)cc3)oc2c1OC	46*	-45	12

Source: PubChem BioAssay (Buhrlage Lab, Dana-Farber Cancer Institute and Novartis Institutes for BioMedical Research (Cambridge, Mass))
